The values that follow come from PubChem BioAssay.

Activity calls are given as the source filed them.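 How the source made its calls: active means z-score of at least 1.8 in each of two replicates, scored against plate mean and spread of sample wells; inactive means the rest.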

A short description of this assay: viability rescue of complex I mutant cybrids, primary screen, cell-based, galactose medium, ATP luminescence (AID 1645843).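 Further: positive z means more ATP and so rescue of galactose-driven cybrid death.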 The settings on record: complex I mutant cybrid cells, 72 h, hits give high values.
For `CCC(CC)CN1CCC(NS(C)(=O)=O)CC1`, the z-score was -0.53 (inactive). In the case of `Cc1cc(N2CCCN(C(=O)Nc3nncs3)CC2)ccn1` it was -0.265 (inactive); in that of `CC(CCCC(C)(C)O)CCNCC1(CO)CCC1` (stereo not given), -0.48 (inactive).

For the molecule `O=C1CN(c2ncnc3sccc23)CCN1Cc1ccc(F)cc1`, the z-score is 0.19 (inactive). Take `Cc1cc(NC(=O)Cn2ccc(-c3ccncc3)n2)n(-c2ccccn2)n1`: the z-score was 0.42 (inactive). Regarding `COc1ccc(CN2CCN(c3nccc(-c4c(C)nn(C)c4C)n3)CC2=O)cc1`, the z-score was 1.14 (inactive).

Take `O=C(C1CCCCCC1)N1CCCC(Cn2cc(-c3ccccn3)nn2)C1` (stereo not given): the z-score is -0.33 (inactive).

Consider `CC(=O)c1ccccc1-c1ccc2ccccc2n1`, for which the z-score was -0.515 (inactive).

In the case of `O=C(Nc1cccc(-c2cscn2)c1)c1ccc2nccnc2c1`, the z-score is -0.95 (inactive). In the case of `CC(C)(O)c1cn(C2CCN(C(=O)CCC(=O)N3CCCCCC3)CC2)nn1`, the z-score was -0.545 (inactive). With `CN(C)Cc1cn(C2CCN(C(=O)C3CCCCCC3)CC2)nn1`, the z-score was -0.49 (inactive).

As to `CN1CCN(c2ccc3cc(Cl)ccc3n2)CC1=O`, the z-score is -0.56 (inactive).

In the case of `CCCc1cn(CC2CCN(C(=O)[C@@H](N)[C@@H](C)CC)CC2)nn1`, the z-score was -0.24 (inactive). On to `Cc1ccn(CCN2CCC(Oc3cccc(Cl)c3)CC2)n1`, for which the z-score is 0.135 (inactive). Take `CC[C@H](C)[C@H](N)C(=O)N1CCC(Cn2cc(C3CCCCC3)nn2)CC1`: the z-score was -0.81 (inactive). In the case of `C=C1C2(C(=O)N3CCC(c4ccccc4F)C3)CCC(C2)C1(C)C` (stereo not given), the z-score is 1.09 (inactive). Turning to `CC1CCCCN1Cc1ccc(-c2nc(CCn3cccn3)cc(=O)[nH]2)cc1` (stereo not given), the z-score was -0.245 (inactive). On to `Cc1ccc(CC(=O)Nc2ccnn2C2CCCCC2)cc1F`, for which the z-score was 0.325 (inactive). Consider `COc1nc2c(cc1C(=O)N1CCOc3ccccc31)CCC2`, for which the z-score is 0.225 (inactive). As to `CCCCc1cn(C2CCN(C(=O)C3CCCCCC3)CC2)nn1`, the z-score was -0.56 (inactive). In the case of `Cn1nc(NC(=O)Cn2ccc(-c3ccsc3)n2)c2ccccc21` it was 0.985 (inactive). Turning to `O=C(Cn1cc(-c2cncnc2)cn1)Nc1ccnn1Cc1ccco1`, the z-score is 1.12 (inactive). As for `COc1ccc(-c2noc(C3CC(C(C)C)=NO3)n2)c(OC)c1` (stereo not given), the z-score is -0.525 (inactive). Turning to `Cc1nn(C)cc1-c1ccnc(N2CCN(Cc3ccc(F)cc3)C(=O)C2)n1`, the z-score is 0.865 (inactive). As for `CCCC[C@@H](N)C(=O)N1CCC(n2cc(CCCO)nn2)CC1`, the z-score is -0.47 (inactive).

Regarding `COc1nccnc1-c1ccc2c(c1)OCO2`, the z-score is 0.365 (inactive). Then `CCN(C(=O)c1cc(-c2cnc(C3CC3)nc2)nc2cc(C)ccc12)C(C)C`, with 1.41 (inactive); and `CCOC(=O)c1ccc(N2CCC(c3ccc(F)cc3)C2)nc1` (stereo not given), with 0.975 (inactive). On to `c1ccc(Cn2ccnc2CNc2ncnc3nc[nH]c23)cc1`, for which the z-score is -0.435 (inactive). Turning to `COc1cccc2ccc(-c3ccc(C(C)=O)cc3)nc12`, the z-score was 2.67 (active). For the molecule `Cc1nsc(NC(=O)N2CCCC2C)n1` (stereo not given), the z-score was -0.04 (inactive). In the case of `Cc1cc(C)n(CC(C)n2cnc3cccc(C)c3c2=O)n1` (stereo not given) it was 0.34 (inactive). In the case of `CCC(CC)(CCC#N)CNC1COC2(CCCCC2)C1` (stereo not given), the z-score was -0.53 (inactive).

With `COc1cccc(CC(=O)NCc2ccsc2)c1`, the z-score is -0.32 (inactive). `Cn1ncc2[nH]c(-c3cc(F)ccc3-n3cccn3)nc21`: the z-score was -0.56 (inactive).

In the case of `Cc1cc(-c2ccccc2C(F)(F)F)nc(N)n1`, the z-score is -0.545 (inactive). As to `O=C(Nc1cccnc1)c1csc(Cc2ccccc2)n1`, the z-score is -0.815 (inactive). In the case of `CC(=O)N1CCN(C(=O)c2c(-c3ccccc3)nn(-c3ccccc3)c2C)CC1` it was -0.38 (inactive). In the case of `CC(CCCC(C)(C)O)CCNCC1(c2ccccc2)CCOCC1` (stereo not given), the z-score is -0.5 (inactive). For the molecule `CC(C)C1C(=O)N(C)CCN1C(=O)Nc1nc(-c2ccccc2)ns1` (stereo not given), the z-score was -0.345 (inactive).
